In the supplement of paper PMC10849652:
About 7,900 targets were measured; listed, in parts, are those with a hit and a random draw of the rest. About 0.6% of all pairs of compound and target were hits.

How the values were obtained:
Assay in all cases: log2 fold change, soluble protein after heating vs DMSO (PISA); higher = thermal stabilisation; K562 cells, 10 uM, 30 min; active = over 0.2 and 3.5 SD of the protein, either way, in both replicates (recomputed)
[1] = compound: CC1=C(C=C(C=C1)NC(=O)C2=CC(=CC=C2)C(C)(C)C#N)NC3=CC4=C(C=C3)N=CN(C4=O)C
Method in brief: (§1)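 Aliquots of K562 cells (2×10^6 cells/mL) treated with 10 μM compound for 30 min were heated for 3 min over 48°C-58°C. After pooling and extraction in PBS with 0.5% NP-40 at 4°C, soluble protein from a 21,000xg, 90 min spin was quantified by TMTpro 16plex LC-MS/MS with channel sums equalised. Thermal stability is expressed against control samples, from duplicates, as a log2 fold change.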

[2] = compound: CC1=C(C=C(C=C1)NC(=O)C2=CC(=CC=C2)N(C)C)NC(=O)C3=CC=C(C=C3)O
Method in brief: as §1

[3] = compound: CC1=CC=C(C=C1)SC2=C3C=C(SC3=CN=C2)C(=O)N
Method in brief: as §1

[4] = compound: CC1=NC(=CC=C1)C2=C(N=C(N2)C(C)(C)C)C3=CC4=NC=CN=C4C=C3
Method in brief: as §1

[5] = compound: CCCCN(Cc1ccc(C(=O)NO)cc1)C(=O)Nc1ccccc1 [Nexturastat A]
Method in brief: as §1

[6] = compound: CCCS(=O)(=O)Nc1ccc(F)c(C(=O)c2c[nH]c3ncc(-c4ccc(Cl)cc4)cc23)c1F [vemurafenib]
Method in brief: as §1

[7] = compound: CCCS(=O)(=O)Nc1ccc(F)c(C(=O)c2c[nH]c3ncc(Cl)cc23)c1F
Method in brief: as §1

[8] = compound: CCCc1cc(C)[nH]c(=O)c1CNC(=O)c1cc(-c2ccnc(N3CCN(C)CC3)c2)cc2c1cnn2C(C)C
Method in brief: as §1

[9] = compound: CCN(CC)Cc1ccc2cc(COC(=O)Nc3ccc(C(=O)NO)cc3)ccc2c1 [givinostat]
Method in brief: as §1

[10] = compound: CCN(CCCOc1ccc2c(Nc3cc(CC(=O)Nc4cccc(F)c4)[nH]n3)ncnc2c1)CCOP(=O)(O)O [barasertib]
Method in brief: as §1

[11] = compound: CC[C@@H]1C(=O)N(C)c2cnc(Nc3ccc(C(=O)NC4CCN(C)CC4)cc3OC)nc2N1C1CCCC1
Method in brief: as §1

[12] = compound: CC[C@@H]1C(=O)N(C)c2cnc(Nc3ccc(C(=O)N[C@H]4CC[C@H](N5CCN(CC6CC6)CC5)CC4)cc3OC)nc2N1C(C)C [volasertib]
Method in brief: as §1

[13] = compound: CC[C@H](C)N1C=C(C2=C(C=C(C=C21)C3=CN=C(C=C3)N4CCNCC4)C(=O)NCC5=C(C=C(NC5=O)C)C)C
Method in brief: as §1

[14] = compound: CC[C@H](C)[C@@H](C(=O)N[C@@H]([C@@H](C)O)C(=O)N[C@@H](CC(C)C)C(=O)[C@]1(CO1)C)NC(=O)[C@H]([C@@H](C)CC)N(C)C(=O)C [epoxomicin]
Method in brief: as §1

[15] = compound: CCn1c(C(=O)N(C2CC2)C2CC2)cc2c3c(ncn3C)c(Nc3cc(C)n(C)n3)nc21
Method in brief: as §1

[16] = compound: CCn1cc(-c2ccnc3[nH]c(-c4cccc(CN(C)C)c4)cc23)c(-c2ccc(NC(=O)N(C)C)cc2)n1
Method in brief: as §1

[17] = compound: CN(C)CC(=O)Nc1ccc2[nH]c(=O)c3ccccc3c2c1
Method in brief: as §1

[18] = compound: CN(CCOC1=CC=C(C=C1)C[C@H]2C(=O)NC(=O)S2)C3=CC=CC=N3 (racemic) [rosiglitazone]
Method in brief: as §1

[19] = compound: CN1C2=C(C3=C1C(=O)N(N=C3)CC4=CC(=CC=C4)N)SC(=C2)S(=O)C
Method in brief: as §1

[20] = compound: CN1CCC(CNc2ccc3ncc(-c4cccc(OC(F)(F)F)c4)n3n2)CC1
Method in brief: as §1

Measured: log2 fold change

MCCC2 (UniProt Q9HCC0)
Chain of UniProt Q9HCC0 (Q9HCC0 whole entry, looked up): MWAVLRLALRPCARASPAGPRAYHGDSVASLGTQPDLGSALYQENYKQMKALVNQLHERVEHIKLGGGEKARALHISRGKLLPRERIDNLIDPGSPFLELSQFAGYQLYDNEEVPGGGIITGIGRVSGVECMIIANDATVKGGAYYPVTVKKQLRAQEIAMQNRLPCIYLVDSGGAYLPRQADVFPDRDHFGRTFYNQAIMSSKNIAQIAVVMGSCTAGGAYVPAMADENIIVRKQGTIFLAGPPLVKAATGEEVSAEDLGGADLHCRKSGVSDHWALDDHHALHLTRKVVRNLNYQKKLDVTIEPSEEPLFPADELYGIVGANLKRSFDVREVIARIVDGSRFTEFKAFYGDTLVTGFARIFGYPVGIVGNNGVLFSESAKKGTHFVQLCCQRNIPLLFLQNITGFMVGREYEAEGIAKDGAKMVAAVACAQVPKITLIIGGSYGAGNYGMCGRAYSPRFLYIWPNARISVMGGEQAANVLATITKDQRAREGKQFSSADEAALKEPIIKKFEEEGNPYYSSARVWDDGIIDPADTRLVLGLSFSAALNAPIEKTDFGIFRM
inactive: [1] 0.048 | [2] -0.028 | [3] 0.026 | [4] 0.04 | [5] -0.04 | [6] 0.011 | [7] 0.013 | [8] -0.028 | [9] -0.049 | [10] -0.02 | [11] 0.003 | [12] 0.038 | [13] -0.032 | [14] -0.018 | [15] -0.007 | [16] -0.013 | [17] 0.003 | [18] 0.012 | [19] -0.031 | [20] 0.027

MDC1 (UniProt Q14676)
active: [19] 0.527
inactive: [1] -0.019 | [2] -0.037 | [3] -0.013 | [4] -0.076 | [5] 0.048 | [6] -0.037 | [7] -0.008 | [8] 0.074 | [9] 0.055 | [10] -0.074 | [11] 0 | [12] -0.074 | [13] -0.028 | [14] 0.039 | [15] -0.03 | [16] 0.384 | [17] 0.015 | [18] 0.019 | [20] 0.069

MAPKAPK2 (UniProt P49137)
Chain of UniProt P49137 (P49137 whole entry, looked up): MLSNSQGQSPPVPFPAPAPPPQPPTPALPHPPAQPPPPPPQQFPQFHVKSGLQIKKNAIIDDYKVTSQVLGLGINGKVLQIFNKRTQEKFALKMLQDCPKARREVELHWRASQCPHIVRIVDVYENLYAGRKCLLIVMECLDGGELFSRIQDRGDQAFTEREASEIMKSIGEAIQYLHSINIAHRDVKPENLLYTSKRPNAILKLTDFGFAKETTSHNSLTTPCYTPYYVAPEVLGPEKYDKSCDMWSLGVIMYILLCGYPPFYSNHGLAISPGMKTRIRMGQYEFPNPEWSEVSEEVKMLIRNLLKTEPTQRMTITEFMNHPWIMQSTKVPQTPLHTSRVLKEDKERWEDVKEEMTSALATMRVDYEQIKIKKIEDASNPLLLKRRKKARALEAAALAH
inactive: [1] 0.077 | [2] 0.082 | [3] -0.008 | [4] 0.019 | [5] -0.047 | [6] 0.074 | [7] 0.045 | [8] 0.038 | [9] 0.026 | [10] -0.001 | [11] -0.058 | [12] -0.059 | [13] 0.026 | [14] 0.049 | [15] 0.022 | [16] -0.002 | [17] 0.032 | [18] 0.023 | [19] -0.007 | [20] -0.018

MAPKAPK3 (UniProt Q16644)
Chain of UniProt Q16644 (Q16644 whole entry, looked up): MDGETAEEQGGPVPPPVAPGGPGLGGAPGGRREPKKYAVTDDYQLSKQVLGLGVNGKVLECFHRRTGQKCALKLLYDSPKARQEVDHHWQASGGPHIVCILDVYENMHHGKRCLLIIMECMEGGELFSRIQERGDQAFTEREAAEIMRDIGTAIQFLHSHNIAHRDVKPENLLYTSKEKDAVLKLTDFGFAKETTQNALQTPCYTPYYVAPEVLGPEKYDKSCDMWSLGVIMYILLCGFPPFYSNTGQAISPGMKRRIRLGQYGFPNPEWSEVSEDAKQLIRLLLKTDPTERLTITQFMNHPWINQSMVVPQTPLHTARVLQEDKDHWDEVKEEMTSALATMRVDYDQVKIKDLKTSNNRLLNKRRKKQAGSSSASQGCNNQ
inactive: [1] 0.24 | [2] 0.097 | [3] -0.025 | [4] 0.069 | [5] -0.134 | [6] 0.033 | [7] 0.063 | [8] -0.012 | [9] 0.015 | [10] 0.039 | [11] -0.084 | [12] 0.036 | [13] 0.003 | [14] 0.064 | [15] 0.048 | [16] 0.016 | [17] -0.015 | [18] 0.004 | [19] -0.14 | [20] -0.049

ILVBL (UniProt A1L0T0)
Chain of UniProt A1L0T0 (A1L0T0 whole entry, looked up): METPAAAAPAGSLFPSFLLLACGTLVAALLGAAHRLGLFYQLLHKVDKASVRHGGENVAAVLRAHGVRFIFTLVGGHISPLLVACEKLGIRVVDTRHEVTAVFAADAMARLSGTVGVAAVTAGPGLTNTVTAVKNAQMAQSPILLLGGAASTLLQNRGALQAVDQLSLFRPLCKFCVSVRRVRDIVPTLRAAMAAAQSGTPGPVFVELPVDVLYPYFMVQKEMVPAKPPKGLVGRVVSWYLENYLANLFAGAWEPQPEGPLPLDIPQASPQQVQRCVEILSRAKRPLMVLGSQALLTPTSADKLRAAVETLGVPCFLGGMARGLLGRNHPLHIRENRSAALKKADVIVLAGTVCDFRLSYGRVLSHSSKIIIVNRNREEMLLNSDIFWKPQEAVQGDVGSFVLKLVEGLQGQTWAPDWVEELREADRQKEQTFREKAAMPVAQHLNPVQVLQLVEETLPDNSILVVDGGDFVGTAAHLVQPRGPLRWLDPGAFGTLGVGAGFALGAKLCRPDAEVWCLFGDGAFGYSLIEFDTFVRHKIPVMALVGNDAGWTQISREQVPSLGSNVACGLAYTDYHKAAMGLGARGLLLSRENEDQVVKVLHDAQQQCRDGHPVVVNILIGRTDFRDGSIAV
inactive: [1] -0.021 | [2] -0.052 | [3] 0.005 | [4] -0.051 | [5] 0.007 | [6] 0.037 | [7] 0.049 | [8] 0.004 | [9] -0.002 | [10] 0.021 | [11] 0.049 | [12] 0.069 | [13] -0.034 | [14] 0.069 | [15] 0.006 | [16] 0.042 | [17] 0.036 | [18] -0.044 | [19] -0.068 | [20] 0.019

MAD2L1 (UniProt Q13257)
Chain of UniProt Q13257 (Q13257 whole entry, looked up): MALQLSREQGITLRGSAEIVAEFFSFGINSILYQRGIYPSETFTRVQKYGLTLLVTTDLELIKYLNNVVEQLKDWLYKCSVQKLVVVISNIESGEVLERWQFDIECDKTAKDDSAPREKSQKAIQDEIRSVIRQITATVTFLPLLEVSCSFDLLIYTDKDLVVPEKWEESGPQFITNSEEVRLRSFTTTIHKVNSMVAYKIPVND
active: [12] -0.381
inactive: [1] 0.019 | [2] -0.035 | [3] -0.003 | [4] 0.031 | [5] -0.103 | [6] 0.028 | [7] 0.031 | [8] -0.129 | [9] 0.02 | [10] 0.018 | [11] -0.058 | [13] 0.016 | [14] -0.045 | [15] 0 | [16] -0.038 | [17] 0.002 | [18] 0.052 | [19] -0.081 | [20] -0.166

MFN2 (UniProt O95140)
Chain of UniProt O95140 (O95140 whole entry, looked up): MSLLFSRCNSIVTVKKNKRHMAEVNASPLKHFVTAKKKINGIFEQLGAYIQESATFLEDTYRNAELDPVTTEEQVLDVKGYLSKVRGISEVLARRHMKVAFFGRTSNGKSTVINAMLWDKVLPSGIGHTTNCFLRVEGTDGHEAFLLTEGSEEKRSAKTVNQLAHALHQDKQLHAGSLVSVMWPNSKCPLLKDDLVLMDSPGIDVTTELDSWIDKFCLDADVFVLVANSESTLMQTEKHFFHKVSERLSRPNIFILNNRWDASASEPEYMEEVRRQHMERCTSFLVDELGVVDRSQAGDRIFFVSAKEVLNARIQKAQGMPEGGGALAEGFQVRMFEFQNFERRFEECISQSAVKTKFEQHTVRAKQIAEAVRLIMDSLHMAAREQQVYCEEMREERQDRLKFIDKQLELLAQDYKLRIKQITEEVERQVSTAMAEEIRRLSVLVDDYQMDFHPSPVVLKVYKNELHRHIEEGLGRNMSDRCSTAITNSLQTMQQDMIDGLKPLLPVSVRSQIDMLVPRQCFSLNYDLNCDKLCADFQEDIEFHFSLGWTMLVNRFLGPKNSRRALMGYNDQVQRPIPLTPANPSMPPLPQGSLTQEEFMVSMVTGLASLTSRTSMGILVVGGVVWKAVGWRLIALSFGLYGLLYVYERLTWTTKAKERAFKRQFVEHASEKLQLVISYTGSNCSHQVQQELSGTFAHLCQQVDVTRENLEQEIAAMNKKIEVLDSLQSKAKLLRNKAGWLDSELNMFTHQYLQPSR
inactive: [1] -0.021 | [2] -0.029 | [3] 0.018 | [4] 0.009 | [5] -0.022 | [6] 0.019 | [7] 0.064 | [8] -0.004 | [9] 0.01 | [10] 0.025 | [11] -0.1 | [12] -0.23 | [13] 0.011 | [14] 0.047 | [15] -0.004 | [16] 0.011 | [17] 0.009 | [18] 0.03 | [19] -0.011 | [20] -0.213

LMF2 (UniProt Q9BU23)
inactive: [1] 0.009 | [2] -0.07 | [3] 0.025 | [4] -0.078 | [5] -0.022 | [6] 0.067 | [7] -0.022 | [8] 0.016 | [9] 0.033 | [10] -0.002 | [11] -0.109 | [13] -0.027 | [14] 0 | [15] -0.053 | [16] 0.12 | [17] -0.017 | [18] 0.039 | [19] -0.007 | [20] -0.035
active: [12] -0.332

MAPK12 (UniProt P53778)
Chain of UniProt P53778 (P53778 whole entry, looked up): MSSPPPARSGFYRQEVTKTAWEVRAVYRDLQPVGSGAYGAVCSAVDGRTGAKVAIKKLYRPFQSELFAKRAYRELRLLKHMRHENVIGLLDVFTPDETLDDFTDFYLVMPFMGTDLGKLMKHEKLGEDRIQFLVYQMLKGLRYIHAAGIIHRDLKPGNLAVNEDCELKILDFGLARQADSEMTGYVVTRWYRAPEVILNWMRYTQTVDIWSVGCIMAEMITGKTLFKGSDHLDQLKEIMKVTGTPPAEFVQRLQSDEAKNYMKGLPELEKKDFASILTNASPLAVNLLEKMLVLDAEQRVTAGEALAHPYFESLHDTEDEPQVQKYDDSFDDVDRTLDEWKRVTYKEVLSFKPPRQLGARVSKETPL
inactive: [1] -0.043 | [2] 0.017 | [3] -0.022 | [4] 0.09 | [5] -0.112 | [6] 0.019 | [7] 0.104 | [8] 0.016 | [9] -0.058 | [10] -0.031 | [11] -0.097 | [12] 0.036 | [13] -0.128 | [14] 0.089 | [15] 0.182 | [16] -0.051 | [17] 0.009 | [18] -0.176 | [19] -0.097 | [20] -0.077

KIAA1324L (UniProt A8MWY0)
active: [11] -0.312 | [12] -0.293
inactive: [1] -0.065 | [2] -0.022 | [3] 0.028 | [4] 0.002 | [5] 0.045 | [6] 0.002 | [7] -0.048 | [8] 0.05 | [9] 0.032 | [10] 0.002 | [13] -0.012 | [14] 0.015 | [15] 0.011 | [16] -0.019 | [17] 0.091 | [18] 0.111 | [19] -0.112 | [20] -0.14

MCL1 (UniProt Q07820)
Chain of UniProt Q07820 (Q07820 whole entry, looked up): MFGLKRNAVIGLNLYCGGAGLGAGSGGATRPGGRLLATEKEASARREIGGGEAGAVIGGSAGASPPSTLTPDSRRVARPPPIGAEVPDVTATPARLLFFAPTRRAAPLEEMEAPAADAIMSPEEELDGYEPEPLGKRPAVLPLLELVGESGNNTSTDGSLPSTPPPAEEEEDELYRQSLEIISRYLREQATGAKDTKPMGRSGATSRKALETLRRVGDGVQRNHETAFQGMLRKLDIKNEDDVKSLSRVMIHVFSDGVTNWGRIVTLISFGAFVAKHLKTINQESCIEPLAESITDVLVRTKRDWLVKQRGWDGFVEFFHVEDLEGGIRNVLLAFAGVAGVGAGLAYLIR
inactive: [1] -0.022 | [2] -0.047 | [3] 0.048 | [4] 0.048 | [5] 0.08 | [6] -0.057 | [7] -0.164 | [8] 0.084 | [9] 0.075 | [10] -0.027 | [11] -0.03 | [12] -0.038 | [13] -0.033 | [14] 0.308 | [15] 0.213 | [16] -0.032 | [17] 0.052 | [18] 0.019 | [19] -0.035 | [20] -0.209

MFN1 (UniProt Q8IWA4)
inactive: [1] -0.007 | [2] 0.035 | [3] 0.039 | [4] -0.04 | [5] -0.032 | [6] -0.061 | [7] -0.021 | [8] -0.19 | [9] 0.053 | [10] 0.016 | [11] -0.099 | [12] -0.136 | [13] -0.056 | [14] 0.079 | [15] 0.015 | [16] -0.024 | [17] -0.025 | [18] 0.32 | [19] -0.045
active: [20] -0.295

MIER1 isoform 12 (UniProt Q8N108)
Chain of UniProt Q8N108 (Q8N108 whole entry, looked up): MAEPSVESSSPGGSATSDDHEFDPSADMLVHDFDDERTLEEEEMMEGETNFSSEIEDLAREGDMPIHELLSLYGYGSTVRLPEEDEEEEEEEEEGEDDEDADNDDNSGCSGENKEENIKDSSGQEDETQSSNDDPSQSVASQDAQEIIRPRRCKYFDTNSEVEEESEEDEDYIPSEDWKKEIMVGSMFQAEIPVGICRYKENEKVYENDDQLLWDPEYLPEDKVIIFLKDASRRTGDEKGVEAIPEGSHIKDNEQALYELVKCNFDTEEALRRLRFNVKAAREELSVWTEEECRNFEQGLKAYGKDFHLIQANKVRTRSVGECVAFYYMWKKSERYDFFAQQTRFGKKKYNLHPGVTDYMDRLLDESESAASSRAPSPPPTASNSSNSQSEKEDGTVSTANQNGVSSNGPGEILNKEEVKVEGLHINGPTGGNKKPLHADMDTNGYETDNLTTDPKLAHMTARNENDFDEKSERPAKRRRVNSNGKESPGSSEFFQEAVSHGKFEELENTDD
inactive: [1] 0.003 | [2] 0.016 | [3] 0.002 | [4] 0.012 | [6] -0.006 | [7] 0.008 | [8] -0.013 | [10] 0.01 | [11] -0.032 | [12] -0.102 | [13] 0.066 | [14] 0.02 | [15] -0.039 | [16] -0.095 | [17] -0.033 | [18] -0.027 | [19] -0.077 | [20] -0.107
active: [5] 0.306 | [9] 0.31

MAP2K7 isoform 4 (UniProt O14733)
Chain of UniProt O14733 (O14733 whole entry, looked up): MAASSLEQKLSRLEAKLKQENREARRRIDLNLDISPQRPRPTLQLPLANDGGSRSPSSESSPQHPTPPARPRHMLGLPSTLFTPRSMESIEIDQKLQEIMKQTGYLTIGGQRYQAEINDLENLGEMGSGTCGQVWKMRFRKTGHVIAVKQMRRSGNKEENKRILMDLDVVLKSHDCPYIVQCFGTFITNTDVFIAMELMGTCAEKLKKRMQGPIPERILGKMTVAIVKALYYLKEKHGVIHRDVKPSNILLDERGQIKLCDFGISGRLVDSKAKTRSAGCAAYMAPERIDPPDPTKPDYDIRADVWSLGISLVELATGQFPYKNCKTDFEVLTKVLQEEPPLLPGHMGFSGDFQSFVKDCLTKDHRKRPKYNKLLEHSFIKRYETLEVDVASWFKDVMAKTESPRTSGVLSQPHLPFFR
inactive: [1] -0.068 | [2] 0.003 | [3] -0.008 | [4] 0.009 | [5] -0.031 | [6] -0.01 | [7] 0.009 | [8] -0.026 | [9] -0.019 | [10] 0.016 | [11] -0.026 | [12] -0.005 | [13] 0.022 | [14] 0.07 | [15] 0.017 | [16] -0.086 | [17] -0.017 | [18] 0.033 | [19] -0.065 | [20] -0.15

JMJD6 isoform 3 (UniProt Q6NYC1)
inactive: [1] 0.055 | [2] -0.085 | [3] 0.092 | [4] 0.024 | [5] -0.147 | [6] 0.002 | [7] 0.049 | [8] 0.071 | [9] -0.095 | [10] -0.007 | [11] -0.044 | [13] -0.012 | [14] -0.015 | [15] -0.037 | [16] -0.009 | [17] -0.006 | [18] 0.031 | [19] 0.006 | [20] -0.09
active: [12] -0.306

LNPK (UniProt Q9C0E8)
inactive: [1] -0.011 | [2] 0.01 | [3] -0.038 | [4] 0.016 | [5] -0.023 | [6] -0.042 | [7] -0.027 | [8] -0.028 | [9] -0.018 | [10] 0.012 | [11] 0.02 | [12] 0.024 | [13] -0.038 | [14] -0.007 | [15] -0.032 | [16] 0.018 | [17] -0.042 | [18] 0.01 | [19] 0.012 | [20] 0.059
